In PubChem BioAssay one finds activation and inhibition data, which are given here for 16 compounds.

A number with no mark means an inactive call. Some of the results follow. Active and inactive are the calls of the source. Unless noted, no stated cut-off is given here; in the data, active means inhibition above about 23%; inactive means the rest.

Assay [1] concerns the target Peroxisome proliferator-activated receptor gamma (Homo sapiens) (UniProt P37231). Put plainly: retested PPARg-SRC-2 recruitment enhancers – biochemical, HTS, confirmation (AID 1297; in the data active means activation above about 22%;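 further: 0% = vehicle alone and 100% = reference agonist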). The conditions noted are these: biochemical SRC-2 recruitment by PPARgamma; at 8 µM; active compounds read high.
For assay [2] the target is unchanged. Nature of the assay: retest of SRC-1 recruitment enhancers for PPARgamma – biochemical, confirmation (AID 1300; in the data active means activation above about 20%;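 further: 0% = vehicle wells and 100% = reference agonist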). The note with it: PPARgamma–SRC-1 coactivator recruitment biochemical assay; at 8 µM; active compounds read high.
Assay [3] deals with Peroxisome proliferator-activated receptor gamma (Homo sapiens) + Nuclear receptor coactivator 3 (Homo sapiens) (UniProt P37231+Q9Y6Q9). Nature of the assay: agonists promoting SRC-3 binding to PPARgamma – biochemical, confirmation (AID 1301; in the data active means activation above about 24%;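 further: 0% = vehicle wells and 100% = reference agonist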). The conditions noted are these: biochemical PPARgamma-SRC-3 coactivator recruitment, agonist mode; at 8 µM; active compounds read high.
Peroxisome proliferator-activated receptor gamma (Homo sapiens) + Nuclear receptor coactivator 3 (Homo sapiens), sequence (P37231 whole entry, looked up): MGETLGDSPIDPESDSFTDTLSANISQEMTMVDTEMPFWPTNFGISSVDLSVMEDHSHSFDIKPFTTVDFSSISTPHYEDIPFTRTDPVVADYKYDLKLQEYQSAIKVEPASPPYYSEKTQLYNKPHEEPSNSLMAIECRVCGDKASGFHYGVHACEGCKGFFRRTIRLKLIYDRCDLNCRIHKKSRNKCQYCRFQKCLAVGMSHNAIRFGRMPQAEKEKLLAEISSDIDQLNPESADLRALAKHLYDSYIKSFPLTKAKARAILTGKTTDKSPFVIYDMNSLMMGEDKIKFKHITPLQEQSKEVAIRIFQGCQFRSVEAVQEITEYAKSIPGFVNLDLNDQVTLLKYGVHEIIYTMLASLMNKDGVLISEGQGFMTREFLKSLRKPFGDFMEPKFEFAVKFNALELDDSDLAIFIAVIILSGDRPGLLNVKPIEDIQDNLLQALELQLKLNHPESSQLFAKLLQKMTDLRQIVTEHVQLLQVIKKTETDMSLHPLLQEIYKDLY
Peroxisome proliferator-activated receptor gamma (Homo sapiens) + Nuclear receptor coactivator 3 (Homo sapiens), sequence (Q9Y6Q9 whole entry, looked up): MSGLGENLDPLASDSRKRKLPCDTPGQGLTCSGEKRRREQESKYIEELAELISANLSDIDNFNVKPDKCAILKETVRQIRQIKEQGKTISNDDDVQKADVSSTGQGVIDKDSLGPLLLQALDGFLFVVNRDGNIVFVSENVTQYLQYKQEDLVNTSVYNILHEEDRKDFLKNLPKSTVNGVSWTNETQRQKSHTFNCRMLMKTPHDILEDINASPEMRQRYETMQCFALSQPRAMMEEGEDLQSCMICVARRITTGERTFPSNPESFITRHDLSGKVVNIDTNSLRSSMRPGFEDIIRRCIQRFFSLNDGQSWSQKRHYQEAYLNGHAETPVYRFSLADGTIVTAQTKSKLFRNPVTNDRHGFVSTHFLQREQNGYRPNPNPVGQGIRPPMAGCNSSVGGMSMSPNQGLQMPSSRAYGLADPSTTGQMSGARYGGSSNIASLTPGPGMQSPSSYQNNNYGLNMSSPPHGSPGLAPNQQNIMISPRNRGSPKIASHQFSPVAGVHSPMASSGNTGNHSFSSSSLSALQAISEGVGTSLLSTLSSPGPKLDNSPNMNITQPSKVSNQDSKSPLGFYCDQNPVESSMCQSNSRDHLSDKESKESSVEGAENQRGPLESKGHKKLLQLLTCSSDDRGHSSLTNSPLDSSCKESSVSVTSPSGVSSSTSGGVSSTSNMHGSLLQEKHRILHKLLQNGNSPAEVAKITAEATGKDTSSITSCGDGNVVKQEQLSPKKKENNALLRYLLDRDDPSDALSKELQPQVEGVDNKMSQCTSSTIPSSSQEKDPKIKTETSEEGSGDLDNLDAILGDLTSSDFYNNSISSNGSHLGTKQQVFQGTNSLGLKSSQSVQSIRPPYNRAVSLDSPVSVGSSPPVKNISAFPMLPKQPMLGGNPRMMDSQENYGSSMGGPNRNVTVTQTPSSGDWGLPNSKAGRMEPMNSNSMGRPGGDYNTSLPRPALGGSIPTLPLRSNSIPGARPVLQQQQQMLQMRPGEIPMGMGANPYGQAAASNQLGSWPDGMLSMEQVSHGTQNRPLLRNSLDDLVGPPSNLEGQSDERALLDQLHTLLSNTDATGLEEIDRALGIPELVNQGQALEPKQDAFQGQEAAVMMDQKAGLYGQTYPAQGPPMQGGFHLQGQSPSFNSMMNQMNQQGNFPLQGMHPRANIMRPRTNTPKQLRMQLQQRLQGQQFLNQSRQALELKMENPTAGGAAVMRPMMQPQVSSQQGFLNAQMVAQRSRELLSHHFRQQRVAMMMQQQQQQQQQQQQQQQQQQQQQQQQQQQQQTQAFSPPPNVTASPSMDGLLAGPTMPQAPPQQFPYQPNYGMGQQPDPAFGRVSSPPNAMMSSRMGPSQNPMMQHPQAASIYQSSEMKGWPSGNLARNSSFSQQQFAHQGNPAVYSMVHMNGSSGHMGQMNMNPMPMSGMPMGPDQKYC
The nature of assay [4]: suppression of KLF5 promoter-driven luciferase – DLD-1 cells, luminescence, confirmation (AID 1834;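 active means inhibition above a set limit taken from the earlier primary screen, cut at about 63% in these data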;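 further: 0% = DMSO wells and 100% = LY294002 at 200 µM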). The note with it: DLD-1 KLF5 promoter firefly luciferase reporter, at 4 µM, active compounds read high.
Assay [5] can be described thus: IEC-6 intestinal cell killing – luminescence, triplicate, cytotoxicity control for KLF5 inhibitor project (AID 1905).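 Further: cells exposed to compounds for 48 hours before viability read.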 The note with it: IEC-6 rat intestinal cells, viability luminescence; at 4 µM; active compounds read high.
Assay [6] concerns the target Neuropeptide Y receptor type 2 (Homo sapiens) (UniProt P49146). Nature of the assay: human Y2 receptor positive modulation or activation – cell-based, confirmation (AID 1539; in the data active means activation above about 33%). The note with it: cell-based NPY-Y2 potentiator/agonist assay; at 3.6 µM; active compounds read high.
The target of assay [7] is Neuropeptide Y receptor type 1 (Homo sapiens) (UniProt P25929). Nature of the assay: human Y1 receptor positive modulation or activation – cell-based, fluorescence, counter-screen for NPY-Y2 potentiator project (AID 1651; in the data active means activation above about 45%;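 further: cells stimulated with submaximal NPY then isoproterenol with phosphodiesterase inhibitor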). The note with it: Y1 HEK293-CNG cells, membrane potential fluorescence; at 3.6 µM; active compounds read high.
Neuropeptide Y receptor type 1 (Homo sapiens), sequence (P25929 whole entry, looked up): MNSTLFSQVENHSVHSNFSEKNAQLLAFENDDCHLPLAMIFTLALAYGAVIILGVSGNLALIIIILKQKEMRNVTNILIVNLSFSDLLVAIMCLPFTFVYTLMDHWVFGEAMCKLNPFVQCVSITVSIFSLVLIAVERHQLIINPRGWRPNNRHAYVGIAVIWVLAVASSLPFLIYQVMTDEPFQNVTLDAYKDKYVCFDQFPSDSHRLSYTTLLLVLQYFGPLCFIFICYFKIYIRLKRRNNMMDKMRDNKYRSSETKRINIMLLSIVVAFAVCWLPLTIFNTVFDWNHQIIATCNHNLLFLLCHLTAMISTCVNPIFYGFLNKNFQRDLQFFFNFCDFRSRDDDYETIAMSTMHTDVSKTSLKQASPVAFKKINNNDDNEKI
The target is the same in assay [8]. Nature of the assay: human Y1 receptor agonism, CNGC membrane potential – cell-based, fluorescence, selectivity assay for NPY-Y2 potentiator project (AID 1702;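 active means activation above the mean of DMSO-only control wells plus 3 SD, cut at about 18% in these data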;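 further: cells stimulated with 1 µM isoproterenol plus the PDE inhibitor Ro 20-1724; 0% = isoproterenol with DMSO and no NPY and 100% = 40 nM NPY; Y1 agonists lower the membrane potential dye signal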). The note with it: HEK293 Y1-CNGC, at 3.6 µM, active compounds read high.
Assay [9] is described as follows: blockers of isoproterenol-driven CNG channel signal – cell-based, HEK293-CNG parental, membrane potential fluorescence, counter-screen for NPY-Y2 potentiator project (AID 1703;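 active means inhibition above the control-well mean plus 3 SD of those wells, cut at about 22% in these data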;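 further: 0% = DMSO with isoproterenol and 100% = DMSO without isoproterenol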). The conditions noted are these: isoproterenol cAMP, at 3.6 µM, active compounds read high. On the technique in general: Counterscreens check selectivity or assay interference.
The target of assay [10] is Neuropeptide Y receptor type 2 (Homo sapiens) (UniProt P49146). Nature of the assay: agonism at human Y2 receptor without NPY – cell-based, fluorescence, counter-screen for NPY-Y2 potentiator project (AID 1710;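 active means activation above the mean of solvent-only control wells plus 3 SD, cut at about 10% in these data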;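 further: cells stimulated by isoproterenol with no NPY added so direct agonism is tested; 0% = DMSO with isoproterenol alone and 100% = NPY at EC100 plus isoproterenol; agonism lowers probe fluorescence through less cAMP and CNG channel opening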). The conditions noted are these: HEK293 Y2/CNGC cells, membrane potential fluorescence, agonist mode; at 3.6 µM; active compounds read high.
Neuropeptide Y receptor type 2 (Homo sapiens), sequence (P49146 whole entry, looked up): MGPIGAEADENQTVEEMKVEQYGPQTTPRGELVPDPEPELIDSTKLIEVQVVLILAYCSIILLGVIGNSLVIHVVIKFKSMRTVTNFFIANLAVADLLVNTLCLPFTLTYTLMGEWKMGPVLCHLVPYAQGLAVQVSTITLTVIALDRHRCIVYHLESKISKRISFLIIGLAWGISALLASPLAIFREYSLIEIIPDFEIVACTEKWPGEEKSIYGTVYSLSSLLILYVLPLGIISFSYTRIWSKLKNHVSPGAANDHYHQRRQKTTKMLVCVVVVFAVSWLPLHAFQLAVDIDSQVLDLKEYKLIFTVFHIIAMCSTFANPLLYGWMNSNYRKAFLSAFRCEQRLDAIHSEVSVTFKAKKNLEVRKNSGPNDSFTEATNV
The target in assay [11] is Sphingosine 1-phosphate receptor 4 (Homo sapiens) (UniProt O95977). Nature of the assay: blockers of human S1P4 signalling – cell-based, confirmation (AID 1524; in the data active means inhibition above about 30%). The conditions noted are these: S1P4-expressing cell line, antagonist mode, reporter read-out; at 4.98 µM; active compounds read high.
Sphingosine 1-phosphate receptor 4 (Homo sapiens), sequence (O95977 whole entry, looked up): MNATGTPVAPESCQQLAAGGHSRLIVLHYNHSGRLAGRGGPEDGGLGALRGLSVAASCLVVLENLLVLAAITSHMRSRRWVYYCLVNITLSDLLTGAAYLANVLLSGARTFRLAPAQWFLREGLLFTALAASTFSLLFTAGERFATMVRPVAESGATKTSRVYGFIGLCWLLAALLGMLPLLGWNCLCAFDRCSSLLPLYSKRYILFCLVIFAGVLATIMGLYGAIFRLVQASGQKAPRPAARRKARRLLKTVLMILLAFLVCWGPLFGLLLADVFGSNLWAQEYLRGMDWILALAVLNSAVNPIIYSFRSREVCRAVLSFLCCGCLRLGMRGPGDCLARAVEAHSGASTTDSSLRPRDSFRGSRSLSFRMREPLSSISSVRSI
Assay [12] addresses Sphingosine 1-phosphate receptor 1 (Homo sapiens) (UniProt P21453). Nature of the assay: blockade of human S1P1 receptor – cell-based, counter-screen for S1P4 antagonist project (AID 1564; in the data active means inhibition above about 40%;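 further: receptor stimulated with S1P near its EC80; 0% = agonist stimulated wells and 100% = vehicle only wells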). The note with it: cell-based S1P1 antagonist counterscreen, at 4.98 µM, active compounds read high.
In assay [13] the target is Receptor-interacting serine/threonine-protein kinase 2 (Homo sapiens) (UniProt O43353). Nature of the assay: inhibitors of RIPK2 association with NOD2 – fluorescence, CHO cells, BLA complementation, triplicate, confirmation (AID 624370;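 active means mean inhibition across replicates above a set limit taken from the earlier primary screen, cut at about 21% in these data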;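 further: 0% = DMSO-only wells and the high end = clavulanate BLA-blocked wells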). The note with it: CCF4 FRET, at 4.98 µM, active compounds read high.
Receptor-interacting serine/threonine-protein kinase 2 (Homo sapiens), sequence (O43353 whole entry, looked up): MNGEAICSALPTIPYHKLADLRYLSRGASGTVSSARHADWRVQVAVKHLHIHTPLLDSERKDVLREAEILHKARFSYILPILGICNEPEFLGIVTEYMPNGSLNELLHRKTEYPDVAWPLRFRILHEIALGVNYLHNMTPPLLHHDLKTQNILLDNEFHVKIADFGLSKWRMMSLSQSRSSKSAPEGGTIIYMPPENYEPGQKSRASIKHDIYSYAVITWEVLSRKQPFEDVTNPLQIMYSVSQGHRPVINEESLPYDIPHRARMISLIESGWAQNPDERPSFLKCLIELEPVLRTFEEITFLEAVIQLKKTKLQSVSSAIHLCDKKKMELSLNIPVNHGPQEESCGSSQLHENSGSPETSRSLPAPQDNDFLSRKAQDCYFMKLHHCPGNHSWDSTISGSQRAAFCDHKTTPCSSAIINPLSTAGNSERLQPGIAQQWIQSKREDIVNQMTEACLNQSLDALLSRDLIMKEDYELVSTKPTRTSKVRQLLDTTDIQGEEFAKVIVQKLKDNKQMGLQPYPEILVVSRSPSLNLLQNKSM
The nature of assay [14]: BLA reporter readout interference – cell-based, CHO-K1 CMV-bla, CCF4 FRET, fluorescence, artefact control for NOD2-RIPK2 interaction inhibitor project, confirmation (AID 624371;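 active means mean inhibition above the low-control mean inhibition plus three low-control SD, cut at about 11% in these data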;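 further: 0% = DMSO only wells and 100% = clavulanate high control wells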). The note with it: CCF4 FRET ratio, counterscreen, at 4.98 µM, active compounds read high.
Assay [15] deals with Bcl-2-like protein 1 (Homo sapiens) (UniProt Q07817). Nature of the assay: Bcl-xL BH3-peptide displacement, hit confirmation – biochemical, fluorescence polarization, counter-screen for MCL1 inhibitor project (AID 2166;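 active means inhibition above a cutoff equal to the mean inhibition of all tested compounds plus 3 SD, cut at about 30% in these data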). The note with it: GST-Bcl-xL / FITC-Bim BH3 peptide FP binding; at 10.9 µM; active compounds read high. On the technique in general: Fluorescence polarisation rises when a labelled molecule tumbles more slowly, as on binding a larger partner.
Bcl-2-like protein 1 (Homo sapiens), sequence (Q07817 whole entry, looked up): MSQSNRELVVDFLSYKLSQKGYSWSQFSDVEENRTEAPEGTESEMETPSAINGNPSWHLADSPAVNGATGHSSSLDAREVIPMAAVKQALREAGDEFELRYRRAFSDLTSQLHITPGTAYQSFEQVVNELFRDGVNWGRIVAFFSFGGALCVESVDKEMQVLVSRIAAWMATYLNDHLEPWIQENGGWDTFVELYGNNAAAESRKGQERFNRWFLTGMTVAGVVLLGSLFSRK

Assay [16] addresses Induced myeloid leukemia cell differentiation protein Mcl-1 (Homo sapiens) (UniProt Q07820). Put plainly: MCL1-BIM peptide interaction disruptors – biochemical, fluorescence polarization, triplicate, confirmation (AID 2168;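 active means inhibition above the average of all tested compounds plus 3 SD, cut at about 40% in these data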;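 further: 0% = DMSO wells and 100% = unlabeled Bim-BH3 control peptide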). The conditions noted are these: GST-MCL1 / FITC-Bim-BH3 fluorescence polarization; at 10.9 µM; active compounds read high.
Assay [17] concerns transactivating tegument protein VP16 (Human herpesvirus 1). Put plainly: compounds suppressing VP16-driven luciferase signal – cell-based, luminescence, single concentration, counter-screen for SRC2 inhibitor project (AID 652007; in the data active means inhibition above about 36%). The conditions noted are these: cell-based VP16 transactivation luciferase reporter, at 8.9 µM, active compounds read high.
Assay [18] has as its target Nuclear receptor coactivator 2 (Homo sapiens) (UniProt Q15596). Put plainly: inhibition of GAL4-SRC2 driven luciferase expression – cell-based, luminescence, HEK293, triplicate, confirmation (AID 652008;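 active means mean inhibition above 46.5%, the solvent-only control mean plus 3 SD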;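 further: 0% = DMSO-treated cells and 100% = Gossypol at 36 µM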). The conditions noted are these: HEK293 GAL4-SRC2 luciferase reporter, at 8.9 µM, active compounds read high.

Peroxisome proliferator-activated receptor gamma (Homo sapiens), sequence (P37231 whole entry, looked up): as the sequence (P37231 whole entry, looked up) above
Sphingosine 1-phosphate receptor 1 (Homo sapiens), sequence (P21453 whole entry, looked up): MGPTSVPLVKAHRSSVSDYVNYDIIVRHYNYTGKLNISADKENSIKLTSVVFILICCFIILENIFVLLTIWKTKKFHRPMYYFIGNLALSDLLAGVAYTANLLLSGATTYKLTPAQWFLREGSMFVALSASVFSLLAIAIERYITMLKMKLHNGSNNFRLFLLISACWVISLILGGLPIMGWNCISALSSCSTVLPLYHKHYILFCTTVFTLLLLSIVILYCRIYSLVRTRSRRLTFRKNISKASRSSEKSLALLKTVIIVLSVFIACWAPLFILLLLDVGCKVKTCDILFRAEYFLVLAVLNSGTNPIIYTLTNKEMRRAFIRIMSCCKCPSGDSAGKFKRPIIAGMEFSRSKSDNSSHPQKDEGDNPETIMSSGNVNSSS

As to `Fc1ccc(COc2cccc(-c3n[nH]c(=S)o3)c2)cc1`, the activation in assay [1] is 51.6% (active); in [2] it was 39.9% (active); in assay [3] it was 34% (active).

With `CCc1ccc(-n2c(SCc3cc(=O)n4cc(Br)ccc4n3)nc3[nH]ncc3c2=O)cc1`, the activation was 40.9% (active) in assay [1], 26.6% (active) in [2] and 28.8% (active) in assay [3].

Regarding `CCOC(=O)C1CCN(C(=O)CSc2cc(=O)n(C)c3ccccc23)CC1`, the results for the activation in assay [1], in assay [2] and in assay [3] were 38.9% (active), 22.9% (active) and 24.4% (active), respectively.

For orientation: inhibition means the drop in the measured response relative to a control, in per cent. On to `COc1ccccc1C1C2=C(COC2=O)Nc2cc3c(cc21)OCO3` (stereo not given), for which the inhibition in [4] was 88.1% (active); in [5], 82.9% (active).

Regarding `CN(C)c1ccc(CNC2C3CC4CC(C3)CC2C4)cc1` (stereo not given), the activation in [6] is 7.01%; in assay [7], -7.77%; in assay [8], -11.2%; in assay [10], -2.65%. Besides, the inhibition in assay [9] was 5.13%.

For `Nc1nonc1-c1nc2ccccc2n1Cc1ccc(F)cc1`, the inhibition in assay [11] is 35.7% (active); in [12], 33%.

For the compound `O=C(Nc1sc2c(c1-c1nc3ccccc3[nH]1)CCCC2)C1CC1`, the activation in assay [6] is 19.1%; in [7], 30.4%; in [8], 27.3% (active); in [10], 24.5% (active). The inhibition in assay [9] was 19.9%.

With `N/C(=N\S(=O)(=O)c1cc(C(F)(F)F)cc(C(F)(F)F)c1)c1cccs1`, the activation is 20.3% in [6], 29.6% in [7], 15.7% in assay [8] and 23.1% (active) in assay [10]. The inhibition in assay [9] was 25.6% (active).

For `O=C(/C=C/c1ccc(Cl)cc1Cl)c1cccnc1`, the results for the inhibition in assay [11] and in [12] were 43.4% (active) and 23.6%, respectively.

In the case of `CCOC(=O)c1sc(NC(=O)c2sc(C)nc2C)nc1C`, the figures for the inhibition in assay [4] and in assay [5] were 69.3% (active) and 2.65%, respectively.

As for `CC1CC(C)CN(S(=O)(=O)c2cccc(C(=O)N3C(=O)c4cccc(N)c4C3=O)c2)C1` (stereo not given), the inhibition in assay [11] was 32.3% (active); in assay [12], 8.25%; in assay [13], 34.1% (active); in assay [14], 33.2% (active).

Regarding `CN(CCO)c1ccc(/C=N/Nc2nncc3ccccc23)cc1`, the values for the inhibition in [4] and in [5] were 91.2% (active) and -0.69%, respectively.

As for `Cc1ccc(/C=N/NC(=O)COc2ccccc2-c2ccccc2)cc1`, the inhibition was 85.4% (active) in [4], 74.2% (active) in assay [5], -0.45% in assay [15] and -3.63% in assay [16].

In the case of `CCOc1cc(C(=O)N2CCc3cc(OC)c(OC)cc3C2)ccc1OC(F)F`, the inhibition is 85.3% (active) in [4], 59.4% (active) in assay [5], -28% in [17] and 14.7% in assay [18].

For `O=C(/C=C/c1ccc(Cl)c([N+](=O)[O-])c1)c1ccc(O)cc1`, the inhibition in assay [11] was 102% (active); in assay [12] it was 14.6%; in [13], 31.7% (active); in [14], -1.48%.

On to `O=C1NC(c2ccc(-c3ccccc3[N+](=O)[O-])o2)C(C(=O)c2ccc(Cl)cc2)C(O)(C(F)(F)F)N1` (stereo not given), for which the activation in assay [6] was 28.1%; in assay [7] it was 38.7%; in [8], 30.5% (active); in [10], 32.6% (active). In addition, the inhibition in assay [9] is 31.2% (active).
